{
  "source": "PubChem BioAssay (Tox21)",
  "note": "The source made the active and inactive calls. Calls come from the whole dose curve; as a rule, active = well fitted curve in the direction sought with a large enough effect in the repeat runs; inconclusive = weak or mixed curves; inactive = flat fitted curve, though single readings scatter. % is set by controls: 0 for no effect and ±100 for the full control effect.",
  "data": [
    {"experiment": "qHTS assay to test for compound auto fluorescence at 460 nm (blue) in HepG2 cell free culture (AID 720685)", "details": "Cell-free culture medium, blue autofluorescence 405/460 nm; series mostly up to 91.3 µM", "text": "U.S. Tox21 Program National Center for Advancing Translational Sciences [NCATS] NIH Chemical Genomics Center [NCGC] U.S. Environmental Protection Agency [EPA] National Institutes of Environmental Health Sciences [NIEHS] National Toxicology Program [NTP] U.S. Food and Drug Administration [FDA] Tox21 Assay Overview: Compound auto fluorescence often interferes with screening of the compound library against various biological targets and signaling pathways. Some of these compounds may have fluorophoric properties. Such properties may interfere with the assay outputs resulting in false positives and/or negatives. To decrease such complications and ensure the compound activities are relevant in terms of biological response, the Tox21 10K compound library was screened for auto fluorescence. From the fluorophores used as reporter signals in our screening assays, the auto fluorescence equivalencies of compounds against three fluorophores have been evaluated: Triamterene, Fluorescein and Rose Bengal sodium for blue, green and red fluorescence, respectively. The fluorescence intensities were measured using Excitation/Emission wavelengths at 405/460nm, 485/535nm and 540/590nm for blue, green and red labels, respectively. This assay includes the blue fluorescence data.\nTox21 Assay Protocol Summary: 5 uL of culture medium (MEM containing 10% FBS) per well was dispensed into black wall/clear bottom 1536-well plates using a Multidrop Combi Dispenser (ThermoFisher Scientific, Waltham, MA). After 23 nL compound or DMSO vehicle was transferred into assay plate by a pintool work station (Kalypsys, San Diego, CA), fluorescence intensities in the assay plates were measured by an Envision (PerkinElmer, Shelton, CT) plate reader using three labels for measuring blue, green and red fluorescence at […] 460, 535 and 590nm respectively.", "values": [
      {"smiles": "CC(C)CCCCOC(=O)c1ccccc1C(=O)OCCCCC(C)C", "outcome": "inactive"},
      {"smiles": "CC(=O)Nc1cccc(C)c1", "outcome": "inactive"},
      {"smiles": "Oc1cn2c(n1)Nc1ccc(Cl)c(Cl)c1C2", "outcome": "inactive"},
      {"smiles": "O=C1c2ccccc2C(=O)c2cc(S(=O)(=O)O)ccc21", "outcome": "inactive"},
      {"smiles": "CC1=C(C(=O)O)N2C(=O)[C@@H](NC(=O)[C@H](N)c3ccc(O)cc3)[C@H]2SC1", "fluorescence, % of fluorescent control": "0.197% [at 18.6 µM] (inactive)"},
      {"smiles": "O=C(OCC(COC(=O)c1cccnc1)(COC(=O)c1cccnc1)COC(=O)c1cccnc1)c1cccnc1", "outcome": "inactive"},
      {"smiles": "O=C(OCc1ccccc1)C(=O)OCc1ccccc1", "outcome": "inactive"},
      {"smiles": "COc1ccc(C2CNC(=O)C2)cc1OC1CCCC1", "note": "(stereo not given)", "fluorescence, % of fluorescent control": "-0.0095% [at 18.6 µM] (inactive)"},
      {"smiles": "O=C(Nc1ccc(Cl)c(Cl)c1)C1CC1", "outcome": "inactive"},
      {"smiles": "Cc1ccc(C=O)cc1C", "outcome": "inactive"},
      {"smiles": "CCCCCCOC(=O)CC", "outcome": "inactive"},
      {"smiles": "CCCCCCCCCCl", "outcome": "inactive"},
      {"smiles": "CC(=O)NCCCCCC(=O)O", "outcome": "inactive"},
      {"smiles": "CCCCCCCCSCC", "outcome": "inactive"},
      {"smiles": "CC(CC=O)CCCC(C)(C)O", "note": "(stereo not given)", "outcome": "inactive"},
      {"smiles": "N[C@@H](COP(=O)(O)O)C(=O)O", "outcome": "inactive"},
      {"smiles": "OC[C@H](Cc1cccc(O)c1)[C@H](CO)Cc1cccc(O)c1", "outcome": "inactive"},
      {"smiles": "CCOC(=O)c1ncn2c1CN(C)C(=O)c1cc(F)ccc1-2", "outcome": "inactive"},
      {"smiles": "CN(C)C(=O)CNC(=O)Cc1ccccc1", "outcome": "inactive"},
      {"smiles": "COc1ccc(-c2cc(=O)c3c(O)cc(O[C@@H]4O[C@H](CO[C@@H]5O[C@@H](C)[C@H](O)[C@@H](O)[C@H]5O)[C@@H](O)[C@H](O)[C@H]4O)cc3o2)cc1O", "outcome": "inactive"},
      {"smiles": "C[C@@H](O)[C@H]1C(=O)N2C(C(=O)O)=C(SCCN=CN)C[C@H]12", "fluorescence, % of fluorescent control": "1.1% [at 18.6 µM] (inactive)"},
      {"smiles": "CC(C)CCCC(C)(C)O", "outcome": "inactive"},
      {"smiles": "O=C(O)Cc1ccc(Cl)cc1Cl", "outcome": "inactive"},
      {"smiles": "CC(=O)OC(C)OC(=O)C(C)c1ccc(-c2ccccc2)c(F)c1", "note": "(stereo not given)", "outcome": "inactive"},
      {"smiles": "CN1CCN(CC(=O)N2c3ccccc3C(=O)Nc3cccnc32)CC1", "outcome": "inactive"},
      {"smiles": "O=C(O)c1cc(Cl)cc([N+](=O)[O-])c1Cl", "outcome": "inactive"},
      {"smiles": "CCCCCCN", "outcome": "inactive"},
      {"smiles": "CCCOC(OCCC)OCCC", "outcome": "inactive"},
      {"smiles": "CCCC/C=C/C=C\\C=O", "outcome": "inactive"},
      {"smiles": "O=Cc1ccc(Cl)c(Cl)c1", "outcome": "inactive"},
      {"smiles": "O=C(/N=N/C(=O)OCc1ccccc1)OCc1ccccc1", "outcome": "inactive"},
      {"smiles": "CC1(CO)CN(c2ccccc2)NC1=O", "note": "(stereo not given)", "outcome": "inactive"},
      {"smiles": "C#CC(C)N(C)C(=O)Nc1ccc(Cl)cc1", "note": "(stereo not given)", "outcome": "inactive"},
      {"smiles": "CO[C@@H]1[C@@H](OC(N)=O)[C@@H](O)[C@H](Oc2ccc3c(O)c(NC(=O)c4ccc(O)c(CC=C(C)C)c4)c(=O)oc3c2C)OC1(C)C", "fluorescence, % of fluorescent control": "0.0828% [at 18.6 µM] (inactive)"},
      {"smiles": "O=C(CCN1CCN(CCO)CC1)N1c2ccccc2Sc2ccc(C(F)(F)F)cc21", "outcome": "inactive"},
      {"smiles": "N[C@@H](CCC(=O)N[C@@H](CS)C(=O)NCC(=O)O)C(=O)O", "outcome": "inactive"},
      {"smiles": "Cc1ccsc1/C=C/C1=NCCCN1C", "fluorescence, % of fluorescent control": "-0.0937% [at 18.6 µM] (inactive)"},
      {"smiles": "CCCCC(CC)COCCO", "note": "(stereo not given)", "outcome": "inactive"},
      {"smiles": "C=C(C)C(=O)OCCOP(=O)(O)OCCOC(=O)C(=C)C", "outcome": "inactive"},
      {"smiles": "Cc1cc2cc3c(C)cc(=O)oc3c(C)c2o1", "fluorescence, % of fluorescent control": "1.64% [at 18.6 µM] (inactive)"}
    ]}
  ]
}
